# The whole screen tested about 69,000 compounds, of which about 950 (1.4%) showed an effect of 50% or more. This is one part of a sample in which strong results are shown more often than they occur.
# System: Mycobacterium tuberculosis
# Test: Cornell M. t heat shock assay; further: in the data most compounds retested in dose-response had high values
# Assay type: functional, organism-based
# Parameters: dose or concentration left out as unconfirmed
row,SMILES,Percent Effect [%]
1,O=C(O)C(F)(F)F.O=C1C[C@H]2[C@@H](CCN2C(=O)Cc2cccs2)N1Cc1cccnc1,-27.42
2,Fc1ccccc1CN1CCC(c2noc(-c3ccccn3)n2)CC1,13.63
3,CCc1cnc(CN(C)C2CCN(CCc3cccs3)C2)o1 (configuration not stated),-5.267
4,COCCO[C@H]1CCN(Cc2cccnc2)[C@H]1Cc1cccnc1.O=C(O)C(F)(F)F.O=C(O)C(F)(F)F.O=C(O)C(F)(F)F,-30.96
5,c1ccc(OCc2ccncc2)c(CNC2CCc3ncnn3C2)c1 (configuration not stated),14.47
6,Cc1cc2c(cc1CNC(Cc1cccs1)c1nccs1)OCO2.Cl (configuration not stated),5.172
7,CCc1cc(N(C)Cc2ccnc(C)c2)n2nc(C)c(C)c2n1,28.31
8,CC(Cn1cccn1)NCc1csc(-c2ccc3c(c2)OCO3)n1 (configuration not stated),35.45
9,Cc1nc(CN2CCCC2c2ccsc2)nc2ccccc12 (configuration not stated),40.46
10,CC1(C)CC(N(Cc2cccnc2)Cc2cccc(F)c2)CC(C)(C)N1.O=C(O)CC(O)(CC(=O)O)C(=O)O,-20.05
11,CC(=O)N1N=C(c2cccs2)OC1C(=O)NCCc1cccc(Cl)c1 (configuration not stated),62.85
12,CC(=O)N1CC[C@H]2OCC[C@@]2(C(=O)NCc2cnc(C)cn2)C1,51.19
13,Cc1c(NCc2ccccc2C#N)cccc1S(=O)(=O)NC1CC1,92.24
14,O=C(O)C(F)(F)F.O=C(c1cccnc1)N1CCC2(CCN(C(=O)c3ccco3)CC2)C1,23.94
15,Cc1sc(NC(=O)CN(C)CCOc2cccc(F)c2)c(C)c1C,3.214
16,CC(C)[C@H](N)C(=O)N1CCCC(C2=Nc3ccccc3S(=O)(=O)N2)C1.Cl (some centres not stated),13.38
17,Cc1nn(C)c2c(=O)n(CC(=O)NCc3ccc(N(C)C)cc3)ccc12,2.829
18,O=C(O)C(F)(F)F.O=C(O)C(F)(F)F.c1cncc(COCc2nnn3c2CN(Cc2ccsc2)CC3)c1,-26.71
19,Cc1cc(F)ccc1N1CCC(N2C[C@@H](C)[C@@](C)(O)C2)CC1,33.53
20,CCc1cn[nH]c1C1CCN(c2cc(C)c3cccc(OC)c3n2)CC1,85.21
21,COC1CN(C(=O)COC(C)=O)CCC(=O)N(C)c2ccccc21 (configuration not stated),45.97
22,COc1ncc(-c2cc(NCCN(C)C)nc3[nH]ccc23)c(OC)n1,-24.47
23,Cn1ncc2c1NC(=O)CC2c1ccccc1Cl (configuration not stated),-2.735

row,SMILES,Percent Effect [%]
1,O=S1(=O)C[C@@H]2[C@H](C1)N(Cc1cc(Cl)cc(Cl)c1)CCN2CCO,-5.541
2,Cc1cnn(C2CN(Cc3noc(-c4ccccc4)n3)C2)c1,31.69
3,CCN(CC)S(=O)(=O)CC(=O)N1CCc2ccc(F)cc21,-19.64
4,CC(CCSc1ccccc1)N1CCCN(C(N)=O)CC1 (configuration not stated),30.42
5,Cc1sc2c(C3CCNCC3)nc(Nc3cccc(F)c3)n2c1C.Cl,26.64
6,CCOCC1CN(CC2CCC2)Cc2nnn(CC3CC3)c21 (configuration not stated),57.51
7,N#CC1(C(=O)NCCCNc2ccc(C(F)(F)F)cn2)CCCC1,102.8
8,COC(=O)c1cccc(S(=O)(=O)Nc2ncc(C)s2)c1,1.16
9,COc1ccc(-c2noc(CNC(C)Cn3cccn3)n2)c(OC)c1 (configuration not stated),-27.41
10,O=C1N(Cc2ccc(F)cc2)CCCC12CCN(C1CCSCC1)C2 (configuration not stated),56.84
11,Cc1cc2nc(C(C)C)cc(NCCNc3ncccc3C)n2n1,-16.57
12,CCC(C)[C@H](N)c1nnc(SCC(=O)Nc2cc(C)ccc2C)o1.Cl (some centres not stated),-10.79
13,O=C(O)C(F)(F)F.c1cnc(N2CCOCC3(CN(Cc4cc[nH]n4)CCO3)C2)nc1 (configuration not stated),-18.22
14,CCOC(=O)c1n[nH]cc1-c1cncn1CCCn1nc(C)cc1C.Cl,8.544
15,CCn1cc(N2Cc3nc(N(C)C)ncc3C2=O)cn1,8.315
16,CC(C)N(Cc1ccccn1)Cc1nc2c(cnn2C)c(=O)[nH]1,66.99
17,CN(C)[C@@H]1CCN(C(=O)Cc2cccs2)[C@H]1Cc1cnn(C)c1.O=C(O)C(F)(F)F,5.582
18,O=C(CCc1ccco1)Nc1cccc(S(=O)(=O)C(F)F)c1,70
19,CCn1ccnc1CN1CCCC1c1noc(C2CC2)n1 (configuration not stated),-4.423
20,O=C(O)C(F)(F)F.O=C(c1cscn1)N1CC[C@@H]2[C@@H]1CCN2CC1CCOCC1,39.35
21,CCCN1C[C@H]2CC[C@@H]1CN(c1nnc(C(C)C)s1)C2,23.85
22,Cc1cnccc1NC(=O)CCc1ccsc1,-21.59
23,COCCNC(=O)c1ccc2ccc(N(C)CC3CC3)n2c1,24.26

row,SMILES,Percent Effect [%]
1,CN(C)S(=O)(=O)NCc1cccnc1Oc1ccccc1,-4.23
2,COc1ccc(Oc2ncccc2C(F)(F)F)cc1CN1CCCC1,7.068
3,Cn1ccnc1CN1C[C@@H]2[C@@H](C1)OCC(=O)N2CC1CCCC1.O=C(O)C(F)(F)F,-35.26
4,CC(C)c1cc(NCC(O)c2ccncc2)n2nccc2n1 (configuration not stated),0.8571
5,Cn1cccc1CN1CCc2ncnc(-c3cccnc3)c2CC1,-25.32
6,Cc1ccccc1N1CCN(c2cc(N(C)C)ncn2)C(C)C1 (configuration not stated),21.52
7,CC(=O)N1CCC(c2nccnc2Nc2cnccn2)CC1,19.92
8,CN(C)CCOCC1CN(Cc2ccoc2)Cc2nnn(C)c21.O=C(O)C(F)(F)F.O=C(O)C(F)(F)F (configuration not stated),-17.74
9,CCCN1CCC2(CC1)CN(C(=O)c1cccnc1)c1ccc(F)cc12.O=C(O)C(F)(F)F.O=C(O)C(F)(F)F,1.02
10,O=C(O)C(=O)O.c1cncc(CN2CCC(c3ccc4c(c3)OCO4)CC2)c1,-6.288
11,CN1CC(=O)N(c2ccsc2)CC12CCN(C(=O)N1CCCC1)C2.O=C(O)C(F)(F)F (configuration not stated),-15.35
12,CCN(CC)S(=O)(=O)N1CC[C@H](c2ccccc2)[C@H]2NCCCC[C@H]21.Cl,-6.669
13,O=C(O)C(F)(F)F.O=C(c1cccnc1)N1CCC2(CCN(C(=O)N3CCCC3)CC2)C1,2.065
14,COCC(=O)N1CCCC1c1cccc(Nc2ncc(C)s2)n1 (configuration not stated),102.5
15,O=C1c2cnc(N3CCC(O)CC3)nc2CN1Cc1cccc(F)c1,-32.08
16,COc1c(CNC(c2cccc(F)c2)c2nccn2C)c(C)nn1C (configuration not stated),-20.66
17,Cc1noc(C)c1CN1CCc2ncnc(-c3ccncc3)c2CC1.O=C(O)C(F)(F)F.O=C(O)C(F)(F)F,7.897
18,O=C(CCc1ccccc1Br)NS(=O)(=O)c1ccc2c(c1)OCCO2,6.065
19,CCS(=O)(=O)N1CCC2(CCCN(Cc3ccc(F)c(F)c3)C2=O)C1 (configuration not stated),-4.443
20,Cc1noc([C@@H]2CC[C@@H]3[C@@H](CCN3S(=O)(=O)c3cccnc3)O2)n1.O=C(O)C(F)(F)F,58.53
21,Cc1cnn(CC2CCCN2CC(=O)Nc2cc(C(C)C)no2)c1 (configuration not stated),98.13
22,COCCN1CCc2ncnc(NC(C)C)c2CC1.O=C(O)C(F)(F)F,-1.499
23,O=C(O)C(F)(F)F.c1cnc(N2CCO[C@@H]3CN(Cc4ccoc4)C[C@@H]3C2)nc1,-2.175

row,SMILES,Percent Effect [%]
1,Cc1ccc(-c2cc(C3CCNCC3)nc(C)n2)cc1.Cl,-12.8
2,CCn1nc(C)c(CN(CCCN(C)C)Cc2ccccn2)c1C,-9.336
3,CNC(=O)CN1CCOCC2(CCCN(CCc3ccccc3)C2)C1.O=C(O)C(F)(F)F.O=C(O)C(F)(F)F (configuration not stated),-11.41
4,O=C(O)C(F)(F)F.O=C(c1cocn1)N1C[C@H]2CCC[C@@]2(COc2ccccn2)C1,21.2
5,CCc1nc(CN2CCCN(C(=O)COCC3CC3)CC2)cs1,155.1
6,Cc1noc(C)c1C(=O)N1Cc2ncn(C)c2C(COCC(C)C)C1.O=C(O)C(F)(F)F (configuration not stated),10.61
7,Cc1nc(CN2C(=O)C[C@H]3[C@H]2CCN3C2CCOC2)cs1.O=C(O)C(F)(F)F (some centres not stated),-20.37
8,CCOCC1CN(C(=O)c2cscn2)Cc2cn(C)nc21.O=C(O)C(F)(F)F (configuration not stated),-37.83
9,CC(C)(C)c1ncc(C(=O)NC(C(N)=O)c2ccccc2)s1 (configuration not stated),-32.92
10,O=C(NC[C@]12COC[C@H]1CN(Cc1ccncc1)C2)c1ccco1.O=C(O)C(F)(F)F.O=C(O)C(F)(F)F,-3.617
11,Cl.Cn1nc(C2CCCN(Cc3cccs3)C2)c2nccnc21 (configuration not stated),1.565
12,CCC(CN1CCOCC1)n1cncc1-c1ccc2c(c1)CCN2CC.Cl (configuration not stated),100.9
13,CN(C)CCOCC1CN(Cc2ccccn2)Cc2nnn(C)c21.O=C(O)C(F)(F)F.O=C(O)C(F)(F)F.O=C(O)C(F)(F)F (configuration not stated),-27.07
14,N#Cc1nc(COc2ccc3c(c2)OCO3)oc1NC1CCCCC1,5.438
15,CC(Nc1nc(-c2ccccc2)nc2c1CCNCC2)c1cccnc1 (configuration not stated),73.2
16,CC(C)CCN1C[C@H]2C[C@H](C(=O)Nc3ccccc3)[C@@H](C1)O2.O=C(O)C(F)(F)F,-19.48
17,Cc1nccn1CCCn1cncc1-c1ccc2c(c1)CC(C)N2C.Cl (configuration not stated),48.58
18,Cc1nc(CN2CCC3(CCCN(Cc4cccnc4)C3)C2=O)cs1.O=C(O)C(F)(F)F.O=C(O)C(F)(F)F.O=C(O)C(F)(F)F (configuration not stated),-21.24
19,CN(C)CCN1CC[C@@H]2O[C@@H](COCC(=O)N3CCCC3)CC[C@@H]21.O=C(O)C(F)(F)F.O=C(O)C(F)(F)F,-33.31
20,Cc1ccc(CN2CCC3(CCN(c4cnn(C)c4)C3=O)C2)s1.O=C(O)C(F)(F)F (configuration not stated),-24.12
21,CCOc1ccc(CNCC(O)c2ccccc2)cc1Cl.Cl (configuration not stated),35.2
22,O=C(O)C(F)(F)F.O=C1Nc2ccccc2C12CCN(c1nccs1)CC2,-0.7259
23,COc1ncccc1CN1C[C@H]2CCN(c3ccc(C)nn3)C[C@H]2C1.O=C(O)C(F)(F)F,16.3
